NPR1 antag – human Npr1 receptor antagonism; HEK293 hNpr1 GloSensor cGMP, ANP-stimulated luminescence; Potency, µM (series often up to 46.3 µM), actives largely listed as inhibitors; 1.6% of 76,000 active; calls by dose curve; note: nearly all actives have a fitted effect of over 60% in size
Target sequence (P16066 whole entry, looked up): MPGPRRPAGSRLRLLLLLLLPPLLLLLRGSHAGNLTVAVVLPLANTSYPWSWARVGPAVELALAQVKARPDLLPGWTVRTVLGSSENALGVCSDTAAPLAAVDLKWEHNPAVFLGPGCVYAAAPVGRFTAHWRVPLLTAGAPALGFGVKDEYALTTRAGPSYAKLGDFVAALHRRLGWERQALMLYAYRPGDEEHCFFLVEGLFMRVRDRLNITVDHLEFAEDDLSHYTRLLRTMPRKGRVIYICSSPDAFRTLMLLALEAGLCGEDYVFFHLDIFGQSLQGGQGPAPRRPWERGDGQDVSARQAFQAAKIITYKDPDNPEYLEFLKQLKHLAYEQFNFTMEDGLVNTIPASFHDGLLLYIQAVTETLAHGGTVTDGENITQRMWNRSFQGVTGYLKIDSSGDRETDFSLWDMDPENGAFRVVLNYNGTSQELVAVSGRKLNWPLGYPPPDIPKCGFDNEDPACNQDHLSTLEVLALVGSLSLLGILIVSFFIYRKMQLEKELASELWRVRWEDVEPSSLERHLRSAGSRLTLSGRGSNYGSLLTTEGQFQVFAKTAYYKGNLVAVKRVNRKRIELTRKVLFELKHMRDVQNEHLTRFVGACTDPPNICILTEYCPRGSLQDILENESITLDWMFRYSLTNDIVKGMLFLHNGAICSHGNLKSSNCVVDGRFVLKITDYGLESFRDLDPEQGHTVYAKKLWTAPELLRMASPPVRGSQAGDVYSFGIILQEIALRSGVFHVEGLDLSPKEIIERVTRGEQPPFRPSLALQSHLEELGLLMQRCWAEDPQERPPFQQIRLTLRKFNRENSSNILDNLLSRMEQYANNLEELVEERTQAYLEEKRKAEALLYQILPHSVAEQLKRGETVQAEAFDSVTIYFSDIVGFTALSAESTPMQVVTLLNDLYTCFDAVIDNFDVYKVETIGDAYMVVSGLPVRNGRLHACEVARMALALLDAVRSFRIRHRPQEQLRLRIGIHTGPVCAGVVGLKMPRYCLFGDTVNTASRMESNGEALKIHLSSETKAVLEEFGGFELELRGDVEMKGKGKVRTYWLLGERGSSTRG
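HEK293 cells stably expressing human Npr1 and cGMP GloSensor pGS-40F, loaded 2 h with 2% GloSensor reagent, given compound 30 min at room temperature. Luminescence read before and 20 min after 0.1 nM hNppA.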
GPT2 inh – inhibitors of human GPT2 alanine aminotransferase. 0.25% of 100,000 active. Potency, µM (top dose mostly 57.7 µM), hits mostly inhibitors. Recombinant GPT2, coupled pyruvate oxidase/HRP Amplex Red fluorescence. Q8TD30; note: nearly all actives have a fitted effect of over 60% in size
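Recombinant GPT2 (10ng/uL) with 250uM a-KG and 2mM L-alanine, 30 min at room temperature, in HEPES pH 7.5 buffer. Pyruvate detected by pyruvate oxidase/HRP/Amplex Red fluorescence after 30 min in the dark; AOA (50uM) as positive control.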
HEK293 tox – HEK 293 cell cytotoxicity | HEK 293 viability, ATP luminescence (CellTiter-Glo), 48-72 h | Potency, µM (series often up to 115 µM), usual class: inhibitors | 6.6% of 94,000 active; note: nearly all actives have a fitted effect of over 60% in size
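qHTS cytotoxicity; HEK 293, 250 cells/well; compound pinned; 48 or 72 hr, 37 degree Celsius, 5% CO2, 95% humidity; CellTiter-Glo, 10 min RT; luminescence (ATP).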
FLuc inh – blocks purified firefly luciferase enzyme activity. 2.5% of 76,000 active. purified P. pyralis luciferase, luminescence, biochemical. P08659. Potency, µM (titrated, usually from 115 µM), usual class: inhibitors; note: nearly all actives have a fitted effect of over 65% in size
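Biochemical qHTS: compound (6-point titration) added to 10uM D-luciferin plus 10uM ATP in Tris acetate pH 7.5 buffer with Mg, Tween-20 and BSA, then purified enzyme at 10nM; light output imaged.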
3T3 cytotox – cytotoxic compounds in NIH 3T3 cells; NIH 3T3 viability, CellTiter-Glo ATP luminescence, 48-72 h; Potency, µM (top dose mostly 96.7 µM), hits mostly inhibitors; 4.3% of 94,000 active; AID 1345082; note: nearly all actives have a fitted effect of over 55% in size
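Viability of NIH 3T3 cells after 48 or 72 hr compound treatment at 37 °C was assessed by CellTiter-Glo, with luminescence imaged following a 10 min room-temperature step.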
Large screens that a line does not name were inactive; ! = not active in a repeat. Compounds with a hit are over-represented: about 10% of the library has one in this group of screens. Unless noted, calls come from the whole dose curve; as a rule, active = well fitted curve in the direction sought with a large enough effect; inconclusive = small, poorly fitted or top-dose-only effect, or another doubt; inactive = no such curve, though single readings can be large; an effect the other way counts as inactive or inconclusive.

COc1cccc(NC(=O)c2ccc3c(c2)NC(C)(COCCN(C)C)CO3)c1 (stereo not given)	HEK293 tox inconclusive, FLuc inh inconclusive, 3T3 cytotox inconclusive
CN(CCn1ccnc1)c1ccc(-c2nc(-c3cccc(Cl)c3)no2)cn1	NPR1 antag inconclusive, HEK293 tox 35µM, FLuc inh 3.2µM, 3T3 cytotox inconclusive
CC(C)C(=O)Nc1ncc(-c2cc(C(F)F)nn2-c2c(Cl)cccc2Cl)s1	GPT2 inh 10µM! (no result: NPR1 antag, HEK293 tox, FLuc inh, 3T3 cytotox)
CN(CCc1ccccc1)CC[C@@H]1CC[C@H](O)[C@@H](C(=O)NC2CCCCC2)O1	none
COc1ccc(C(=O)N[C@@H]2C=C[C@@H](c3c(C)nn(-c4ccccc4)c3C)C2)cc1	HEK293 tox inconclusive, 3T3 cytotox inconclusive
CC1CCC2(C=O)C(CO)=CCCC2C1(C)CC(=O)O (stereo not given)	none (no result: NPR1 antag, HEK293 tox, FLuc inh, 3T3 cytotox)
O=C1NC2(CCN(Cc3ccc(F)cc3)C2)COc2ccccc21 (stereo not given)	HEK293 tox inconclusive, 3T3 cytotox 28µM
CC(C)[C@@H]1CN(S(=O)(=O)c2ccc(Cl)cc2Cl)C[C@H]1N(C)C	HEK293 tox inconclusive, 3T3 cytotox inconclusive
Cc1cccc(C(=O)N2CCCC(N3CCN(c4cccc(C(F)(F)F)c4)CC3)C2)c1 (stereo not given)	HEK293 tox inconclusive
CC(C)NC(=O)c1ccc(-c2nnc3ccc(NC(=O)C4CCC4)cn23)cc1	HEK293 tox inconclusive
CC(=O)N(C1CC1)C1CCOC2(CCN(C(=O)c3ccsc3)CC2)C1 (stereo not given)	GPT2 inh inconclusive (no result: NPR1 antag, FLuc inh)
COc1c2c(c(C)c3c1C(=O)OC3)O[C@@]1(C)CCC3(C(C)(C)O)OC(=O)CC[C@]3(C)[C@H]1C2 (stereo not given in full)	none (no result: NPR1 antag, HEK293 tox, FLuc inh, 3T3 cytotox)
O=C(NCCCc1ccccc1F)[C@@]12CNC[C@@H]1CN(Cc1ccccc1)C2	HEK293 tox 44.7µM, 3T3 cytotox 28.2µM
COc1cc(-c2ccnc3nc(CCC4CCCC4)nn23)cc(OC)c1OC	GPT2 inh inconclusive, 3T3 cytotox 5.6µM
CN(C)Cc1cc(C[C@@H]2C[C@H](NCc3ccc(F)cc3)C2(C)C)no1	HEK293 tox inconclusive, 3T3 cytotox inconclusive
CCCN(C)c1nccnc1OC1CCN(C(=O)C2CC2)C1 (stereo not given)	FLuc inh 40µM, 3T3 cytotox inconclusive
COc1cccc(C(=O)Nc2ccc3c(c2)CN(Cc2cccc(OC)c2OC)C(=O)C(C)O3)c1 (stereo not given)	HEK293 tox 28µM, 3T3 cytotox 35µM
Cc1ccc2c(C)c(C(=O)N(C)Cc3noc4c3CCCC4)oc2c1	HEK293 tox 45µM, 3T3 cytotox inconclusive
CCCCn1c(=O)c(C(=O)N2CCN(c3ncccn3)CC2)nc2cccnc21	none (no result: NPR1 antag, FLuc inh)
O=C(O)CCn1ncc2cc(OCC3CCN(C(=O)CC4CC4)CC3)ccc21	FLuc inh inconclusive, 3T3 cytotox 50µM
COc1ccccc1-c1cccc(C(=O)N2CCN(C(=O)Cc3ccccn3)CC2)c1	none (no result: NPR1 antag, FLuc inh)
CC1(C)NC(=O)N(CCC(=O)N2CCCCC2c2noc(COCc3ccc(F)cc3)n2)C1=O (stereo not given)	none (no result: NPR1 antag, FLuc inh)
NC(=O)c1ccc(Nc2cnc3ccc(-c4ccccc4)nn23)cc1	HEK293 tox inconclusive, 3T3 cytotox 28µM
COc1ccc2c(c1)CN(Cc1ccccc1)C(=O)CCN2CC(O)Cc1ccccc1 (stereo not given)	HEK293 tox 79µM, 3T3 cytotox inconclusive (no result: NPR1 antag, GPT2 inh, FLuc inh)
Cc1cc(C)cc(-c2ccc(CN3CCCC(NC(=O)c4ccc(C(F)(F)F)cc4)C3)cc2)c1 (stereo not given)	none (no result: NPR1 antag, FLuc inh)
COc1cccc(CN2CCC(Cc3ncc(C)n3CC3CC3)C2)c1OC (stereo not given)	HEK293 tox 45µM, 3T3 cytotox inconclusive
CN(C)C(=O)Cc1c[nH]c2ncc(-c3cnn(C)c3)cc12	GPT2 inh inconclusive, 3T3 cytotox inconclusive
CN1C[C@@H](NC(=O)Nc2ccc(C(F)(F)F)cc2)C[C@H]1c1nc(-c2ccc(Cl)cc2)no1	NPR1 antag inconclusive, HEK293 tox 20µM, 3T3 cytotox 8.91µM
COc1ccc(Cl)cc1-c1ccc2c(c1)C(=O)N1CC[C@H](NC(=O)NC(C)C)[C@H]1C(=O)N2	HEK293 tox inconclusive
CCc1nc2c(c(-c3ccc(Cl)cc3)n1)CCN([S+](=O)([O-])c1cccc(C(F)(F)F)c1)CC2	HEK293 tox inconclusive, 3T3 cytotox inconclusive
COc1ccc(CNC(=O)C2CCCN(c3nccc(Nc4ccccc4F)n3)C2)cc1 (stereo not given)	HEK293 tox 28µM, 3T3 cytotox 10µM (no result: NPR1 antag, FLuc inh)
COc1ccc(C(=O)N2CCC3(CC2)NC(=O)N(Cc2ccc(C)cc2)C3=O)cc1OC	none
CCOc1cc(-c2noc(-c3ncn4c3COC(c3ccc(F)cc3)C4)n2)ccc1OC (stereo not given)	HEK293 tox 22.4µM, 3T3 cytotox 25.1µM
OC[C@@H]1CNC[C@H]1C1CCN(Cc2ccc(F)c(Br)c2)CC1	HEK293 tox inconclusive, 3T3 cytotox 35µM
Fc1ccc2c(c1)nc1n2[C@@H](CNC2CCCCC2)COC1	HEK293 tox inconclusive, 3T3 cytotox 28µM
Fc1ccccc1-c1nnc([C@H]2CCN(Cc3cccc(OC(F)(F)F)c3)C2)o1	HEK293 tox 112µM, 3T3 cytotox inconclusive
CCCCCc1ccc(/C=C/C(=O)Nc2cc(Cl)ccc2C(=O)O)cc1	none (no result: NPR1 antag, HEK293 tox, FLuc inh, 3T3 cytotox)
COc1cc(Cl)cc(CN2CCC(O)(c3ccccc3)CC2)c1OC	3T3 cytotox inconclusive
CC(C)NC(=O)N[C@H]1C[C@@H](Cc2cc(CN(C)c3ccccc3)on2)C1(C)C	HEK293 tox inconclusive, 3T3 cytotox inconclusive
Cc1ccccc1C(=O)N1CCC(CCC(=O)N2CCN(c3ccccn3)CC2)CC1	HEK293 tox inconclusive, FLuc inh 32µM
Cc1nn(-c2ccccc2)c2c1C(C1CC1)N(C1CN(C(=O)c3ccc(F)cc3)C1)C2=O (stereo not given)	HEK293 tox 45µM, 3T3 cytotox inconclusive (no result: NPR1 antag, GPT2 inh, FLuc inh)
CCCCc1ccc(-n2cc(CN3CCN(C(C)=O)CC(O)C3)cn2)cc1 (stereo not given)	HEK293 tox inconclusive, FLuc inh 39.8µM, 3T3 cytotox inconclusive
O=C(CCC1CCN(C(=O)c2ccccc2)CC1)NCCCN1CCCc2ccccc21	HEK293 tox inconclusive, 3T3 cytotox inconclusive
Cc1cnc(CC2CCN(S(=O)(=O)c3ccc4c(c3)CCC4)C2)n1Cc1ccccc1 (stereo not given)	HEK293 tox inconclusive, 3T3 cytotox inconclusive (no result: NPR1 antag, FLuc inh)
Fc1cccc(Nc2ncc(-c3cncnc3)c3c2OCC3)c1	none (no result: NPR1 antag, HEK293 tox, FLuc inh, 3T3 cytotox)

Screens: PubChem BioAssay, National Center for Advancing Translational Sciences (NCATS)
